According to ChEMBL document CHEMBL1157539, “Thousands of chemical starting points for antimalarial lead identification” (Nature, 2010):

Key:
Type in all cases: functional
[1] = test system: Plasmodium falciparum; assay: GSK_TCMDC: Inhibition of Plasmodium falciparum 3D7 in whole red blood cells, using parasite LDH activity as an index of growth. Test compounds present at 2uM
[2] = test system: Plasmodium falciparum; assay: GSK_TCMDC: Inhibition of Plasmodium falciparum Dd2 in whole red blood cells, using parasite LDH activity as an index of growth. Test compounds present at 2uM
[3] = test system: HepG2; assay: GSK_TCMDC: Percent inhibition of human HepG2 cell line. Test compounds present at 10uM.

SMILES | Inhibition [1] | Inhibition [2] | Inhibition [3]
CC(=O)Nc1ccc(C(=O)Nc2ccc(-c3cccc(-c4nc5cc(C(F)(F)F)ccc5[nH]4)c3)cc2)cn1 | 100% | 98% | 29%
O=C(NC1CCN(Cc2ccc(F)cc2)CC1)c1ccc(-c2cccc(C(F)(F)F)c2)s1.O=C(O)C(F)(F)F | 83% | 11% | 88%
FC(F)(F)c1ccc2[nH]c(-c3ccc(-c4ccc(CNCC5CCCO5)cc4)cc3)nc2c1.O=C(O)C(F)(F)F (stereo unspecified) | 100% | 100% | 33%
CN(CCCCN)Cc1ccc(-c2ccc(Cl)cc2)cc1 | 97% | 20% | 96%
CC(=O)Nc1nc(C(=O)Nc2ccc(-c3cccc(-c4nc5ccccc5[nH]4)c3)cc2)cs1 | 99% | 83% | 68%
CCCn1c(Sc2ccc(C#N)c([N+](=O)[O-])c2)nnc1-c1ccc(OC)cc1 | 94% | 95% | 0%
C/N=C(/Nc1c(Cl)cccc1Cl)N(C)C.O=C(O)/C=C/C(=O)O | 98% | 1% | 0%
COc1cc(-c2nc(-c3ccc(C(=O)c4ccc(F)cc4)cc3)c(-c3ccccc3)[nH]2)cc(OC)c1O | 100% | 100% | 0%
CCc1ccc(NC(=O)c2ccc(CN3CCCN(Cc4ccc(C)s4)CC3)cc2)cc1.O=C(O)C(F)(F)F | 87% | 0% | 48%
C[C@@]12C[C@@H](Nc3nc(NCCc4ccc(O)cc4)nc(N4CCNCC4)n3)C[C@@H](C1)c1cccc(Cl)c1O2.O=C(O)C(F)(F)F | 100% | 47% | 92%
N#Cc1ccc(-n2cc(C(=O)Nc3ccc4c(c3)CCN(C3CCC3)CC4)c(C(F)(F)F)n2)cc1.O=C(O)C(F)(F)F | 100% | 99% | 37%
O=C(Cc1c[nH]cn1)Nc1cccc(-c2ccc(-c3nc4cc(C(F)(F)F)ccc4[nH]3)cc2)c1 | 100% | 99% | 10%
COc1cc(CN2CCC(N3CCc4cc(NC(=O)c5cc(C)on5)ccc43)C2)ccc1F (stereo unspecified) | 91% | 96% | 1%
O=C(NC1CC1)c1ccc2cc(C(=O)N3Cc4ccccc4C(c4ccccc4)C3)ccc2c1 (stereo unspecified) | 97% | 64% | 0%
O=C(Nc1ccc(Cl)c(C(F)(F)F)c1)c1ccc(Cl)c([N+](=O)[O-])c1 | 87% | 18% | 20%
CC(C)N1CCN(C(CN2CCN(CCCOc3ccc4nonc4c3)CC2)c2ccc(F)cc2)CC1.Cl (stereo unspecified) | 97% | 40% | 0%
COc1ccc(C=NN=c2cc(C)[nH]c3ccccc23)cc1OC | 91% | 8% | 19%
CC(C)c1ccc(Nc2nc(NCCc3c[nH]cn3)nc(NCc3ccccc3)n2)cc1 | 98% | 2% | 1%
S=C(NCCCCCN1CCC(c2c[nH]c3ccccc23)CC1)Nc1ccc(Cl)c(Cl)c1 | 100% | 31% | 89%
CC(C)CN1C(=O)c2ccccc2C(C(=O)Nc2cccc(C#N)c2)C1c1cccs1 (stereo unspecified) | 100% | 100% | 11%
O=C(N[C@@H](Cc1ccccc1)C(=O)NCCN1CCOCC1)c1ccc(O)c(-c2ccc(Cl)c(Cl)c2)c1 | 97% | 31% | 0%
Cc1cccc2nc(-c3ccc(-c4cccc(CN5CCN(CCO)CC5)c4)cc3)[nH]c12.O=C(O)C(F)(F)F | 100% | 55% | 20%
Cc1cc(NCc2ccccc2)nc(NCc2ccccc2)n1 | 91% | 18% | 21%
CC(C)=C(C(=O)OCc1ccccc1)N1C(=O)[C@@H](NC(c2ccccc2)(c2ccccc2)c2ccccc2)[C@H]1[S+]([O-])CC(=O)OC(C)(C)C (stereo partly specified) | 92% | 78% | 0%
Cc1ccc(OCC2CCN(c3ncc(C(=O)NC4CC4)cc3Cl)CC2)cc1 | 88% | 72% | 2%
CN(C)CCOc1cc(NC(=O)Nc2cccc([N+](=O)[O-])c2)ccc1I | 100% | 51% | 8%
O=C(Nc1ccc2oc(-c3ccc(Cl)cc3Cl)nc2c1)c1ccc([N+](=O)[O-])o1 | 95% | 78% | 39%
